PubChem BioAssay AID504336 (NMMLSC, 2011)

Test: TOR branch reporter RPL19A-GFP response – cell-based, S. cerevisiae, third cherry pick, flow cytometry, confirmation (AID 504336);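 further: median GFP fluorescence of all gated yeast cells by flow cytometry; ratio of well median fluorescence to plate mean of DMSO wells with DMSO = 100%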
Details: S. cerevisiae RPL19A-GFP strain, 3 h, at 10 µM, hits give low values;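 active means compounds whose GFP signal falls below 65% of the DMSO control level; inconclusive means fewer than 70 yeast cells counted in the well; inactive means the rest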

GFP response relative to DMSO, inactive:
CNc1cccc2c1C(=O)c1ccccc1C2=O 102%
C[n+]1cccc2c(Br)ccc([O-])c21 101%
CCC(C)Nc1nc(N)c([N+](=O)[O-])c(Nc2cc(OC)ccc2OC)n1 (stereo not drawn) 96.5%
